Reference: PubChem BioAssay AID1159580 (chemical genetic matrix, 2015)
About 2,000 (36%) of roughly 5,500 compounds were called active. Another 18% or so got no clear call; they are omitted. No stated cut-off is given here; in the data, active means normalized growth mostly below about 0.91 (no sharp cut-off); inconclusive means no clear call, values can overlap the other calls; inactive means mostly above about 0.92. Some of the results follow.

Assay: chemical genetic growth profiling, strain panel (AID 1159580);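 further: tested at 20 µM; growth read once vehicle control cultures reached saturation at 30 °C; 1 = growth at the plate median or of vehicle wells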
Conditions: S. cerevisiae deletion strains, growth OD

Measured: normalized growth

CCOC(=O)c1oc2c(OC)c(O)cc(O)c2c(=O)c1-c1cc(OC)c(OC)c(OC)c1
inactive: locus YAL021C, strain ccr4, stronger effect = lower value 0.985 | locus YAL026C, strain drs2, stronger effect = lower value 0.974 | locus YAL030W, strain snc1, stronger effect = lower value 0.968 | locus YBL061C, strain skt5, stronger effect = lower value 0.976 | locus YBR009C, strain hhf1, stronger effect = lower value 0.972 | locus YBR023C, strain chs3, stronger effect = lower value 0.972 | locus YBR171W, strain sec66, stronger effect = lower value 0.956 | locus YBR231C, strain swc5, stronger effect = lower value 0.974 | locus YBR279W, strain paf1, stronger effect = lower value 0.987 | locus YCL011C, strain gbp2, stronger effect = lower value 0.976 | locus YCL016C, strain dcc1, stronger effect = lower value 0.977 | locus YCL061C, strain MRC1, stronger effect = lower value 0.966 | locus YCL069W, strain vba3, stronger effect = lower value 0.989 | locus YCR088W, strain abp1, stronger effect = lower value 0.972 | locus YDL005C, strain med2, stronger effect = lower value 0.993 | locus YDL040C, strain nat1, stronger effect = lower value 0.983 | locus YDR001C, strain nth1, stronger effect = lower value 0.982 | locus YDR069C, strain doa4, stronger effect = lower value 0.991 | locus YDR159W, strain sac3, stronger effect = lower value 0.973 | locus YDR195W, strain ref2 1.05 | locus YDR297W, strain sur2, stronger effect = lower value 0.979 | locus YDR334W, strain swr1, stronger effect = lower value 0.98 | locus YDR335W, strain msn5, stronger effect = lower value 0.971 | locus YDR392W, strain spt3, stronger effect = lower value 0.878 | locus YEL003W, strain gim4, stronger effect = lower value 0.978 | locus YEL037C, strain rad23, stronger effect = lower value 0.98 | locus YEL061C, strain CIN8 (second series), stronger effect = lower value 0.978 | locus YER015W, strain faa2, stronger effect = lower value 0.986 | locus YER016W, strain bim1, stronger effect = lower value 0.969 | locus YER111C, strain swi4, stronger effect = lower value 0.989 | locus YER155C, strain BEM2 (second series), stronger effect = lower value 0.947 | locus YFR010W, strain ubp6, stronger effect = lower value 0.986 | locus YGL167C, strain pmr1, stronger effect = lower value 0.957 | locus YGL173C, strain kem1, stronger effect = lower value 0.965 | locus YGL227W, strain vid30, stronger effect = lower value 0.959 | locus YGL240W, strain doc1, stronger effect = lower value 0.948 | locus YGL253W, strain hxk2, stronger effect = lower value 0.974 | locus YHR013C, strain ard1, stronger effect = lower value 1.01 | locus YHR027C, strain rpn1, stronger effect = lower value 0.985 | locus YHR142W, strain chs7, stronger effect = lower value 0.955 | locus YJL092W, strain hpr5, stronger effect = lower value 0.973 | locus YJL095W, strain BCK1 (second series), stronger effect = lower value 0.975 | locus YJL115W, strain asf1, stronger effect = lower value 0.986 | locus YJL129C, strain trk1, stronger effect = lower value 0.977 | locus YJL154C, strain vps35, stronger effect = lower value 0.984 | locus YJL164C, strain tpk1, stronger effect = lower value 0.964 | locus YJL166W, strain qcr8, stronger effect = lower value 0.975 | locus YJL187C, strain SWE1, stronger effect = lower value 0.985 | locus YKL160W, strain elf1, stronger effect = lower value 0.966 | locus YKR026C, strain gcn3, stronger effect = lower value 0.97 | locus YKR091W, strain srl3, stronger effect = lower value 0.973 | locus YLL001W, strain dnm1, stronger effect = lower value 0.98 | locus YLL026W, stronger effect = lower value 0.968 | locus YLL041C, strain sdh2, stronger effect = lower value 0.974 | locus YLR027C, strain aat2, stronger effect = lower value 0.972 | locus YLR221C, strain rsa3, stronger effect = lower value 0.972 | locus YLR258W, strain gsy2, stronger effect = lower value 0.969 | locus YLR320W, strain mms22, stronger effect = lower value 0.901 | locus YLR342W, strain FKS1, stronger effect = lower value 0.971 | locus YLR357W, strain rsc2, stronger effect = lower value 1 | locus YLR370C, strain arc18, stronger effect = lower value 0.972 | locus YLR384C, strain iki3, stronger effect = lower value 0.982 | locus YML120C, strain ndi1, stronger effect = lower value 0.973 | locus YMR058W, strain fet3, stronger effect = lower value 0.976 | locus YMR125W, strain sto1, stronger effect = lower value 0.985 | locus YMR129W, stronger effect = lower value 0.978 | locus YMR205C, strain PFK2, stronger effect = lower value 0.933 | locus YMR231W, strain pep5, stronger effect = lower value 0.997 | locus YNL071W, strain lat1, stronger effect = lower value 0.959 | locus YNL209W, strain ssb2, stronger effect = lower value 0.98 | locus YNL248C, strain rpa49, stronger effect = lower value 0.958 | locus YNL322C, strain KRE1 (second series), stronger effect = lower value 0.971 | locus YNR049C, strain mso1, stronger effect = lower value 0.974 | locus YOR001W, strain rrp6, stronger effect = lower value 0.969 | locus YOR070C, strain gyp1, stronger effect = lower value 0.973 | locus YOR080W, strain dia2, stronger effect = lower value 0.985 | locus YOR083W, strain WHI5, stronger effect = lower value 0.965 | locus YOR106W, strain vam3, stronger effect = lower value 0.975 | locus YOR265W, strain rbl2, stronger effect = lower value 0.974 | locus YOR270C, strain vph1, stronger effect = lower value 0.915 | locus YOR290C, strain snf2, stronger effect = lower value 0.959 | locus YPL051W, strain arl3, stronger effect = lower value 0.963 | locus YPL078C, strain atp4, stronger effect = lower value 0.973 | locus YPL106C, strain sse1, stronger effect = lower value 0.997 | locus YPL240C, strain hsp82, stronger effect = lower value 0.964
active: locus YDR137W, strain rgp1, stronger effect = lower value 0.799 | locus YLR262C, strain YPT6 (second series), stronger effect = lower value 0.82
